# Pol beta inh-1: DNA polymerase beta (human) inhibition | AID 485314 | Pol beta primer extension/strand displacement, fluorescence kinetic | Potency, µM (top dose mostly 114 µM), without a hit: at the highest dose activity change, negative = inhibition, hits mostly inhibitors | 340,000 tested, 1.3% active; note: potency is the fitted concentration of half-maximal effect; % is set by controls: 0 for no effect and ±100 for the full control effect
#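 Homogeneous kinetic assay of primer extension and strand displacement by 10 nM Pol beta, preincubated 15 min at room temperature with compound before 50 nM substrate (final) was added. Read at 0 and 10 min; four-parameter Hill fit.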
# L3MBTL1 inh: L3MBTL1 (human) inhibition | Q9Y468 | AlphaScreen L3MBTL1–H3K9me1 peptide binding | Potency, µM (top dose mostly 57.1 µM), for inactives: at the highest dose activity, negative = inhibition, usual class: inhibitors | 230,000 tested, 0.66% active | AID 485360; note: potency is the fitted concentration of half-maximal effect; % is set by controls: 0 for no effect and ±100 for the full control effect; nearly all actives have a fitted effect of over 60% in size
# Target sequence (Q9Y468 whole entry, looked up): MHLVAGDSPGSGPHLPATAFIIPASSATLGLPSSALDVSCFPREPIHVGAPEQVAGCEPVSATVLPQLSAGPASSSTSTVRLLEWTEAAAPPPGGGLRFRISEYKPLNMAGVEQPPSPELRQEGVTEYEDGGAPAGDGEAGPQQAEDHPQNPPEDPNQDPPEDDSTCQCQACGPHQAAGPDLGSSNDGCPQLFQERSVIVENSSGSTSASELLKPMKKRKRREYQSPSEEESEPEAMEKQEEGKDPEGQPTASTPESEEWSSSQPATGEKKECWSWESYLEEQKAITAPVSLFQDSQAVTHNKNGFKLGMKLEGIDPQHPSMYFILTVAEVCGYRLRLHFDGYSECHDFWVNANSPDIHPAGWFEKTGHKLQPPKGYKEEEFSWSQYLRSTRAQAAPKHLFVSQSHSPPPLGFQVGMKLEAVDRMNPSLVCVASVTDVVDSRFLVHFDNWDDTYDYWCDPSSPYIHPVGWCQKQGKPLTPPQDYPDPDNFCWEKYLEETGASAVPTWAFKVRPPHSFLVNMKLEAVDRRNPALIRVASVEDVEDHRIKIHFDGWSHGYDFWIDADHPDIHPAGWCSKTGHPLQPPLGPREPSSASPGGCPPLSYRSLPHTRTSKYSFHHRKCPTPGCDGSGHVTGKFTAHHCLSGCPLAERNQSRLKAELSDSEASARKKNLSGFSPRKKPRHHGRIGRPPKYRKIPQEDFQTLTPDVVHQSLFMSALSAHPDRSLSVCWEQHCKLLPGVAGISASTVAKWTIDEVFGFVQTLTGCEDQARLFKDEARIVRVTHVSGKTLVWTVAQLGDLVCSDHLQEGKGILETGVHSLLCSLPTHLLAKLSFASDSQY
#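 L3MBTL1 (50 nM) pre-complexed 30 min with biotinylated H3(1-15)K9me1 peptide (75 nM), then compounds added for 30 min at room temperature; AlphaScreen streptavidin donor/nickel chelate acceptor beads (10 ug/mL final) read after 30 min dark incubation.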
# Pol iota inh: inhibitors of human DNA polymerase iota; Q9UNA4; Pol iota fluorescent replication assay, 10 min; Potency, µM (series often up to 115 µM), inactives show top-dose activity, negative = inhibition, most hits filed as inhibitors; 390,000 tested, 1% active; AID 588590; note: potency is the fitted concentration of half-maximal effect
#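 Fluorescent replication assay read twice, at 0 min and 10 min after adding 50 nM (final) substrate. Enzyme (10 nM) and compounds were first incubated 15 min at room temperature; enzyme-free buffer wells were negative controls.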
# POLK inh: inhibitors of human DNA polymerase kappa; Potency, µM (top dose mostly 107 µM), without a hit: at the highest dose activity, negative = inhibition, actives largely listed as inhibitors; 400,000 tested, 0.53% active; purified Pol kappa, fluorescent DNA synthesis assay, 10 min; Q9UBT6; note: potency is the fitted concentration of half-maximal effect; % is set by controls: 0 for no effect and ±100 for the full control effect
#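 Enzyme at 10 nM met test compounds for 15 min at room temperature. Substrate addition (50 nM final) began the reaction, which was monitored by fluorescence at 0 and 10 min.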
# POLH inh: inhibitors of human DNA polymerase eta | Q9Y253 | AID 588591 | Potency, µM (series often up to 114 µM), inactives show at the top dose activity change, negative = inhibition, usual class: inhibitors | recombinant Pol eta, fluorescent DNA replication assay | 390,000 tested, 1.2% active; note: potency is the fitted concentration of half-maximal effect; % is set by controls: 0 for no effect and ±100 for the full control effect
#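 Pol eta (10 nM) was preincubated with compounds for 15 min at room temperature, after which fluorescent replication substrate (50 nM final) was added to start the reaction. Fluorescence was read kinetically at 0 and 10 min.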
# Pol beta inh-2: Human Pol beta inhibitor hit validation | shares compounds with Pol beta inh-1 | Pol beta primer extension/strand displacement, fluorescence kinetic | Potency, µM, most hits filed as inhibitors | 250 tested, 87% active | AID 540280; calls by dose curve; note: potency is the fitted concentration of half-maximal effect
# Klenow inh: Klenow polymerase inhibition, pol beta selectivity check | shares compounds with Pol beta inh-1 | 250 tested, under 10 active | activity change, negative = inhibition, % at 57.1 µM | AID 540300 | Klenow exo- polymerase counter-screen, fluorescent DNA substrate
# HIV RT counter: HIV-1 RT inhibition, pol beta selectivity check | activity % (negative = inhibition, positive = activation), % at 57.1 µM | HIV-1 RT polymerase activity, counter-screen | 250 tested, under 10 active | shares compounds with Pol beta inh-1
# POLB valid: validation of human DNA polymerase beta inhibitors; AID 540325; inhibition, % at 10 µM; 110 tested, 91% active; shares compounds with Pol beta inh-1; radiolabeled primer extension gel assay, phosphorimager;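 active = inhibition at 10 µM of 30% or more; inconclusive = no clear call, values can overlap the other calls; inactive = inhibition at 10 µM under 30%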
# An asterisk follows results filed as active; ? = inconclusive; · = not tested or not shown; [ ] = remark or other dose. The list is not random: actives were taken first. Their share in the collection is about 2.4%. Unless noted, calls come from the whole dose curve; as a rule, active = well fitted curve in the direction sought with a large enough effect; inconclusive = small, poorly fitted or top-dose-only effect, or another doubt; inactive = no such curve, though single readings can be large; an effect the other way counts as inactive or inconclusive.
SMILES,Pol beta inh-1,L3MBTL1 inh,Pol iota inh,POLK inh,POLH inh,Pol beta inh-2,Klenow inh,HIV RT counter,others
O=C(CSc1nnnn1-c1ccc(F)cc1)c1ccc(O)c(O)c1,13µM*,·,?,?,?,7.9*,-21,25,
C=CCn1c(=NC(=O)c2sc3ccccc3c2Cl)sc2cc(S(N)(=O)=O)ccc21,8.9µM*,10%,26%,?,?,14*,-9,44,
COc1ccc(C(=O)Nc2ccc3c(c2)C(=O)c2ccccc2C3=O)cc1OC,2.2µM*,1%,-5%,-10%,?,22*,-15,23,POLB valid=70*
COc1ccc2[nH]c3c(=O)n(CCCN4CCOCC4)cnc3c2c1,0%,-1%,-8%,-11%,-14%,·,·,·,
O=C(O)CCC(=O)Nc1sc2c(c1C(=O)Nc1cccc3ccccc13)CCCCC2,-7%,1%,?,-1%,-4%,·,·,·,
OC[C@H]1O[C@@H](OC[C@H]2O[C@@H](O)[C@H](O)[C@@H](O)[C@@H]2O)[C@H](O)[C@@H](O)[C@@H]1O,·,·,·,-8%[19.4 µM],·,·,·,·,
O=c1[nH]c(C(Cl)Cl)nc2sc3c(c12)CCN(Cc1ccccc1)C3,13µM*,-15%,?,?,40µM*,16*,-5,4,
CCOC(=O)C1CCCN(S(=O)(=O)c2ccc3[nH]c(=O)ccc3c2)C1 (configuration not stated),19%,·,10%,-6%[60.1 µM],-11%,·,·,·,
CCOc1ccc(C(=O)/C=C/Nc2ccc(S(=O)(=O)Nc3cc(C)nc(C)n3)cc2)cc1,8.9µM*,·,40µM*,-32%,?,35*,-36,1,POLB valid=69*
O=C(Cn1cnc2sc(-c3ccccc3)cc2c1=O)NCc1ccco1,7.9µM*,?,10µM*,32µM*,7.1µM*,7.1*,-10,18,
COc1ccc2cc3c(N)nn(C(=O)c4ccc(Cl)c([N+](=O)[O-])c4)c3nc2c1,1.6µM*,12%,?,-10%,?,3.2*,-38,-2,
Nc1cc([N+](=O)[O-])ccc1OCc1ccccc1,·,·,5%,-3%,-9%,·,·,·,
COc1cc(OC)c(OC)cc1/C=C1\Oc2cc(OS(C)(=O)=O)ccc2C1=O,11µM*,?,20µM*,?,50µM*,35*,-30,17,POLB valid=96*
COc1ccccc1COC(=O)C(NC(=O)c1ccc(C)cc1)C(C)C (configuration not stated),·,9%,30%,-3%,-27%,·,·,·,
O=[N+]([O-])c1cc(CN2CCOCC2)c2cccnc2c1O,2.5µM*,1.3µM*,?,?,8.9µM*,4.5*,11,20,
CCN1CCN(C(c2ccccc2Cl)c2c(O)cc(C)n(Cc3ccco3)c2=O)CC1 (configuration not stated),9%,·,-5%,-4%[60.1 µM],-20%,·,·,·,
CC[C@H](C)[C@H](NC(=O)[C@H](Cc1ccc(O)cc1)NC(=O)[C@@H](NC(=O)[C@@H](N)CCCN=C(N)N)C(C)C)C(=O)N[C@@H](Cc1cnc[nH]1)C(=O)N1CCC[C@H]1C(=O)N[C@@H](Cc1ccccc1)C(=O)O,·,·,·,-1%[60.1 µM],·,·,·,·,
CC(C)(CC(=O)NCc1ccc(Cl)cc1Cl)CC1=NS(=O)(=O)c2ccccc2N1,5%,·,34%,5%[60.1 µM],-18%,·,·,·,
O=c1cc(-c2ccccc2)oc2cc(O)ccc12,·,·,-8%,-4%,-2%,·,·,·,
O=C(NCCc1csc(-c2cccnc2)n1)c1cccc(C(F)(F)F)c1,25%,·,-21%,-7%[60.1 µM],-3%,·,·,·,
O=C(Nc1nc(-c2ccco2)c(-c2ccco2)s1)C1CC(=O)N(c2ccc3c(c2)OCCO3)C1 (configuration not stated),8.9µM*,?,7.9µM*,20µM*,8.9µM*,?,-26,-3,POLB valid=97*

# Compound activity from PubChem.
